From PubChem BioAssay
Sampled rows, rich in hits. Any-hit rate of the full collection: about 19%.
IL-1B inflam inh = qHTS for Inhibitors of Inflammasome Signaling: IL-1-beta AlphaLISA Primary Screen; THP-1 LPS/ATP IL-1B secretion, AlphaLISA, 16 h; active compounds read low; activity change, % at 57.5 µM; hit rate 4.7% among 360,000; AID 743279, 2014; in the data active = activity change below about -50%; inconclusive = mostly about -30% to -49%
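THP-1 cells pretreated 1 hr with compounds (up to 57.5 uM final), then stimulated with LPS (250 ng/mL final) plus ATP (1.25 mM final); secreted IL-1B measured by AlphaLISA after 16 hr, decreased signal indicating inhibition.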
TDP1 cell noCPT = qHTS for Inhibitors of human tyrosyl-DNA phosphodiesterase 1 (TDP1): qHTS in cells in absence of CPT | hit rate 15% among 420,000 | Potency, µM (titrated, usually from 46.2 µM), actives largely listed as inhibitors | DT40 Tdp1-/- hTDP1 cells, no CPT, ATP luminescence, 48 h; note: nearly all actives have a fitted effect of over 55% in size
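Cells were dispensed at 400 per well, compounds added by pin tool, plates incubated ≥48 hr at 37 °C, then CellTiter-Glo added for 30 min at room temperature before luminescence reading. Line: DT40 Tdp1-/- complemented with hTDP1; camptothecin omitted.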
ELG1 repair inh = qHTS screen for small molecules that inhibit ELG1-dependent DNA repair in human embryonic kidney (HEK293T) cells expressing luciferase-tagged ELG1; HEK293T ELG1-luciferase reporter, luminescence, 16 h; DNA damage induced by 5-fluorouridine; Potency, µM (doses to about 46.1 µM), hits mostly inhibitors; hit rate 2.3% among 330,000; note: nearly all actives have a fitted effect of over 55% in size
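Quantitative HTS, concentration-response format. 2,000 cells/well co-treated with 5-fluorouridine and compound, 16 hr in 5% CO2 at 37 °C; ONE-Glo luminescence read after 30 min.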
TDP1 cell CPT = qHTS for Inhibitors of human tyrosyl-DNA phosphodiesterase 1 (TDP1): qHTS in cells in presence of CPT. chicken DT40 Tdp1-/-;hTDP1 cells + 20 nM CPT, ATP luminescence, 48 h. Potency, µM (doses to about 46.2 µM), hits mostly inhibitors. hit rate 12% among 420,000. AID 686979, 2013; note: nearly all actives have a fitted effect of over 55% in size
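Cell growth measured by CellTiter-Glo luminescence after a minimum 48 h, 37 C compound exposure with 20 nM CPT in Tdp1-knockout DT40 cells stably expressing hTDP1, seeded 400/well; qHTS titration format.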
HT1080NT lethal = qHTS for induction of synthetic lethality in tumor cells producing 2HG: qHTS for the HT-1080-NT fibrosarcoma cell line | HT-1080-NT fibrosarcoma viability, CellTiter-Glo ATP luminescence, 48 h | Potency, µM (highest dose often 46.1 µM), hits mostly cytotoxic | hit rate 1.6% among 360,000;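 note: NT is the 2HG producing partner of a matched IDH1 knockdown line; nearly all actives have a fitted effect of over 55% in size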
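A 48-hour cytotoxicity screen used HT-1080-NT cells plated 2 hours before compound delivery. ATP-based CellTiter-Glo luminescence measured viability, normalized to DMSO and no-cell controls.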
HT1080 IDH1KD tx = qHTS for induction of synthetic lethality in tumor cells producing 2HG: qHTS for the HT-1080-IDH1KD cell line; HT-1080 IDH1 knockdown viability, ATP luminescence, 48 h; Potency, µM (doses to about 46.1 µM), hits mostly cytotoxic; hit rate 2% among 360,000; AID 686971, 2013
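In this qHTS, HT-1080 cells depleted of IDH1 are exposed for 48 h at 37 °C to compound titrations. Toxicity is scored from CellTiter-Glo luminescence, with DMSO as full viability and medium alone as none.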
A number is an active result; i = inactive; ? = inconclusive; nt = no result given; ! = repeats disagree. Unless noted, calls come from the whole dose curve; as a rule, active = well fitted curve in the direction sought with a large enough effect; inconclusive = small, poorly fitted or top-dose-only effect, or another doubt; inactive = no such curve, though single readings can be large; an effect the other way counts as inactive or inconclusive.

SMILES	IL-1B inflam inh	TDP1 cell noCPT	ELG1 repair inh	TDP1 cell CPT	HT1080NT lethal	HT1080 IDH1KD tx
O=C(Nc1ccncc1)c1cc(-c2ccccc2)nc2ccccc12	i	21µM	nt	?	i	?
Cc1cc(C)c(O)c(NC(=S)NC(=O)Cc2ccccc2)c1	i	?	i	?	?	?
Cn1c(-c2ccccc2)c(C#Cc2ccc(N)cc2)c2ccccc21	i	i	i	?	i	i
COc1ccccc1NC(=O)c1sc2nc3c(cc2c1N)CCCCCC3	nt	13µM	nt	?	nt	nt
Cc1cccc(-c2nc(CS(=O)CC(=O)NC3CCCC(C)C3C)c(C)o2)c1 (centres undefined)	i	?	i	i	i	i
Fc1ccc2cc(-c3ccccc3F)ncc2c1	i	i	?	i	i	i
COc1ccc(CCNC(=O)CCc2c(C)nc3c(c(C)nn3-c3ccc(C)c(C)c3)c2C)cc1OC	nt	16µM	nt	21µM	nt	nt
Cc1nn(Cc2ccccc2)c(C)c1C(=O)NCCN1C(=O)S/C(=C\c2ccccc2)C1=O	i	?	i	21µM	i	i
Cc1cccc(C(=O)NCC(c2cccs2)N2CCOCC2)c1 (centres undefined)	i	i	i	i	i	?
Cc1ccccc1-c1cnc(C(O)c2ccc(F)c(F)c2)[nH]1 (centres undefined)	i	i	nt	i	i	i
CCOCCCn1c(SCC(=O)Nc2cc(C)ccc2C)nc2c(oc3ccccc32)c1=O	nt	i	nt	i	nt	nt
COc1ccc(CN2CCCC(N3CCN(c4cccc(Cl)c4)CC3)C2)cc1OC (centres undefined)	i	23µM	i	?	i	i
CC(NC(=O)/C(C#N)=C1\N=C(NC(=O)c2cccs2)c2ccccc21)c1ccccc1 (centres undefined)	i	16µM	?	?	i	i
Cc1ccc(OCc2cc(=O)n3cc(C)sc3n2)c(C)c1	nt	i	nt	i	nt	nt
COc1ccccc1CNc1ncnc2ccc(-c3ccc(N(C)C)cc3)cc12	nt	13µM	nt	16µM	nt	nt
COc1ccc(NC(=O)CN(Cc2ccccc2)S(=O)(=O)c2ccc(C)cc2)cc1Cl	nt	?	nt	18µM	nt	nt
O=C(/C=C/c1ccccc1Cl)N1CCCN(C(=O)/C=C/c2ccccc2Cl)CC1	i	21µM	i	18µM	i	i
N#Cc1ccccc1NC(=O)COc1ccccc1C(=O)Nc1ccccc1	i	?	20.6µM	15.8µM	i	i
c1ccc(-c2nc3c4ccccc4ccn3c2CN2CCCCC2)cc1	-71	21µM	i	?	i	i
COc1ccc(OCC(=O)Nc2cc(S(=O)(=O)N3CCCCC3)ccc2OC)cc1	i	?	?	?	i	i
Cc1cccnc1C(NC(=O)C1CCN(CCCOc2ccc(F)cc2)CC1)c1ccccc1 (centres undefined)	?	20.6µM	nt	?	?	?
N#C/C(=C\c1ccc(N2CCOCC2)c([N+](=O)[O-])c1)c1nc2ccccc2[nH]1	-104	15µM	?	26µM	i	i
COc1ccc(NC(=O)C(NS(=O)(=O)c2cccc3nsnc23)C(C)C)cc1OC (centres undefined)	nt	i	nt	i	nt	nt
Fc1ccc(-c2noc3ncnc(NCC4CCN(Cc5ccc(Cl)cc5)CC4)c23)cc1	nt	13µM	nt	?	nt	nt
CCOC(=O)c1c(NC(=O)COc2ccc(C)cc2C(C)(C)C)sc2c1CCC(C)C2 (centres undefined)	nt	i	nt	i	nt	nt
SMILES	IL-1B inflam inh	TDP1 cell noCPT	ELG1 repair inh	TDP1 cell CPT	HT1080NT lethal	HT1080 IDH1KD tx
O=c1c(CCc2ccccc2)nc2cnc(N3CCOCC3)nc2n1C1CC1	nt	i	nt	?	nt	nt
COc1ccc(Cc2nc(-c3ccc(NC(=O)c4cccnc4)cc3)no2)cc1	?	6.5µM	i	5.8µM	?	?
COc1ccccc1NC(=O)CCCc1nnc2n(C)c(=O)c3sccc3n12	i	i	i	i	i	i
NC(Cc1ccc(C(F)(F)F)cc1)c1csc(Nc2ccc(C(=O)NCCCO)cn2)n1 (centres undefined)	i	16µM	nt	?	?	?
CC(C)CNC(=O)C1(C)CCCN1C(=O)c1cccnc1Oc1ccccc1 (centres undefined)	i	i	nt	i	i	i
Cc1ccc(-c2nn(CCC(N)=O)c(=O)c3ccccc23)cc1	i	i	i	i	i	i
Cc1ccc(S(=O)(=O)N/N=C2/CC(c3ccccc3)Oc3ccccc32)cc1[N+](=O)[O-] (centres undefined)	i	i	?	i	i	i
Cc1cc(NC(=O)CCC(=O)N(CC2CCCO2)C(C(=O)NC2CCCC2)c2ccccc2C)no1 (centres undefined)	i	?	nt	?	i	i
COc1cc(/C=C/C(=O)Nc2ccc(C(C)=O)cc2)cc(OC)c1OC	i	21µM	?	?	i	i
CCN1C(=O)/C(=C/c2ccc(OC)c(OC)c2)N=C1SCC(=O)NCc1ccco1	i	?	?	i	i	i
N#Cc1c(N)nc2c(c1-c1ccc(F)cc1)c(=O)nc1sccn12	i	2.59µM	?	i	i	i
COc1ccc(-c2c(C)[nH]n3c(=O)c(Cc4ccccc4)c(C)nc23)cc1OC	i	18µM	?	?	i	?
O=C(C1=NOC2(C1)C(=O)Nc1ccccc12)N1CCCCC1 (centres undefined)	i	i	nt	i	i	i
CCN1CCN(CCCNC(=O)Cn2nc(C)n3nc(-c4ccccc4)cc3c2=O)CC1	i	i	?	i	i	i
Cc1nn(C)c2c1c(C(F)(F)F)cc(=O)n2C(C)C(=O)N1CCN(c2ccccc2)CC1 (centres undefined)	nt	?	nt	23µM	nt	nt
CCOC(=O)COc1cc(Br)c(/C=N/Nc2ccccc2)cc1OC	-93	i	i	i	?	?
COc1cc(COc2ccc(S(=O)(=O)N3CCOCC3)cc2[N+](=O)[O-])ccc1OC(F)F	i	?	nt	18.4µM	i	i
O=C(CC(c1ccc(F)cc1)c1ccco1)Nc1nccs1 (centres undefined)	i	?	i	i	i	?
